High-throughput results: PubChem BioAssay, National Center for Advancing Translational Sciences (NCATS)
An excerpt weighted towards active compounds, which were near 19% of everything screened.
HepG2 tox: qHTS for Inhibitors of TGF-b: Cytotox Counterscreen; HepG2 CAGA-GFP viability, ATP luminescence, 18 h; Potency, µM (titrated, usually from 46.1 µM), most hits filed as cytotoxic; 410,000 compounds, 0.76% hits
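HepG2 CAGA-GFP cells (1000/well, DMEM with 1% FBS) received compound, then TGF-beta at 500 pg/mL final, and were incubated 18 hours at 37 degrees C. Viability was read by CellTiter-Glo luminescence. Media-only wells were set as complete cell-killing and DMSO as no toxicity.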
ASM inhibitor: Inhibitors of Secretory Acid Sphingomyelinase (S-ASM): qHTS; placental ASM, HMU-PC fluorogenic substrate, 60 min; AID 504937, 2011; Potency, µM (series often up to 57.5 µM), hits mostly inhibitors; 340,000 compounds, 0.006% hits
Target sequence (P17405 47-631 limits assumed): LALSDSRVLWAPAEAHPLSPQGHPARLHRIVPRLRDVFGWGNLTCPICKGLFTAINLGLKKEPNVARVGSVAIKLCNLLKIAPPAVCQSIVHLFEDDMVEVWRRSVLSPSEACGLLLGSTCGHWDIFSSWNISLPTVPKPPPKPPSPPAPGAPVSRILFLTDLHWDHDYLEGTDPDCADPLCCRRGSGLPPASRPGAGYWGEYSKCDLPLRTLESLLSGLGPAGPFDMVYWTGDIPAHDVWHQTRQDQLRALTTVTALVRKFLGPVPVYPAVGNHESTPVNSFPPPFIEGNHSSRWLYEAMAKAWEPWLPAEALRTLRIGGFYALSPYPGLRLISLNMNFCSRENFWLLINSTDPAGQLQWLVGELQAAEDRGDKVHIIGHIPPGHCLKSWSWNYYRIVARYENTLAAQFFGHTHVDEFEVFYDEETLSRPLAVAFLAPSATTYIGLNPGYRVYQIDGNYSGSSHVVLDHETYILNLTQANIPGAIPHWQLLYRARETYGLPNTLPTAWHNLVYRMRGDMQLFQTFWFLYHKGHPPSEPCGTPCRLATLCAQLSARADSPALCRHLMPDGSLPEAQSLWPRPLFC
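Human placenta-derived ASM enzyme was preincubated with compound for 10 minutes at room temperature, then given fluorogenic substrate HMU-PC0 (9 uM final) for 60 minutes at 37 °C; a pH 10 stop preceded fluorescence reading at Ex 386/Em 447 nm.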
TDP1 cell noCPT: qHTS for Inhibitors of human tyrosyl-DNA phosphodiesterase 1 (TDP1): qHTS in cells in absence of CPT. AID 686978, 2013. 420,000 compounds, 15% hits. Potency, µM (titrated, usually from 46.2 µM), most hits filed as inhibitors. DT40 Tdp1-/- hTDP1 cells, no CPT, ATP luminescence, 48 h; also: nearly all actives have a fitted effect of over 55% in size
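DT40 Tdp1-/-;hTDP1 cells, no CPT (DMSO vehicle only), 400 cells/well; compounds pin-transferred; ≥48 hr, 37 °C; CellTiter-Glo 30 min RT dark, luminescence read.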
IL1B secr inh: qHTS for Inhibitors of Inflammasome Signaling: IL-1-beta AlphaLISA Primary Screen. THP-1 LPS/ATP IL-1B secretion, AlphaLISA, 16 h; active compounds read low. activity change, % at 57.5 µM. 360,000 compounds, 4.7% hits. AID 743279, 2014; in the data active = activity change below about -50%; inconclusive = mostly about -30% to -49%
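Secreted IL-1B measured by AlphaLISA bead assay after 16 h compound exposure of THP-1 cells; compounds (final up to 57.5 uM) added 1 h before LPS (250 ng/mL) and ATP (1.25 mM) stimulation; lower signal means less secretion.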
TGFb inhibitor: qHTS for Inhibitors of TGF-b; HepG2 CAGA-GFP TGF-b/SMAD3 reporter, GFP fluorescence, 18 h; TGF-beta stimulated, 500 pg/mL final; Potency, µM (top dose mostly 46.1 µM), actives largely listed as inhibitors; 410,000 compounds, 1.2% hits; AID 588855, 2011; also: nearly all actives have a fitted effect of over 65% in size
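GFP signal (ex488/em500-530) from TGF-beta-stimulated HEPG2 CAGA-GFP cells, 500 pg/mL final, 18 h at 37 degrees C in DMEM plus 1% FBS, normalized to unstimulated and DMSO-stimulated controls.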
DT40 TDP1 CPT: qHTS for Inhibitors of human tyrosyl-DNA phosphodiesterase 1 (TDP1): qHTS in cells in presence of CPT; chicken DT40 Tdp1-/-;hTDP1 cells + 20 nM CPT, ATP luminescence, 48 h; Potency, µM (series often up to 46.2 µM), actives largely listed as inhibitors; 420,000 compounds, 12% hits; AID 686979, 2013; also: nearly all actives have a fitted effect of over 55% in size
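Chicken DT40 Tdp1-/- cells stably complemented with human TDP1 were seeded at 400 cells/well in medium containing 20 nM camptothecin, exposed to pin-transferred compounds, and grown at 37 °C for at least 48 hr. Viability was read as ATP luminescence.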
Of the large screens only hits and unclear results are named; the others gave an inactive call. Unless noted, calls follow the shape of the dose curve; as a rule, active = well fitted curve in the direction sought with a large enough effect; inconclusive = small, poorly fitted or top-dose-only effect, or another doubt; inactive = no such curve, though single readings can be large; an effect the other way counts as inactive or inconclusive.

O=c1[nH]c(=O)n(-c2ccc(F)cc2)c2c1C(C(F)(F)F)(C(F)(F)F)N=C(c1ccc(F)cc1)N2	TDP1 cell noCPT 3.3µM, IL1B secr inh inconclusive, TGFb inhibitor inconclusive, DT40 TDP1 CPT 4.6µM (no result: ASM inhibitor)
O=C(OCc1ccc(O)cc1)c1c(-c2ccsc2)oc2ccc(N3CCOCC3)cc12	ASM inhibitor inconclusive, TDP1 cell noCPT 13µM, TGFb inhibitor inconclusive, DT40 TDP1 CPT 18.4µM
O=S(=O)(c1ccc(-c2ccon2)s1)N1CCN(CCN2CCOCC2)CC1	none
Cc1ccccc1C1c2[nH]c3ccccc3c2C[C@H]2C(=O)N(c3ccccc3C(=O)NCCCN3CCOCC3)C(=O)N12 (stereo partly specified)	TDP1 cell noCPT 16µM, DT40 TDP1 CPT 23µM
Cc1cc(C)nc(SCC(=O)c2ccc(F)cc2)n1	none
O=C(c1cnn2c1NC(c1ccc(Br)cc1)CC2C(F)(F)F)N1CCN(C23CC4CC(CC(C4)C2)C3)CC1 (stereo unspecified)	TDP1 cell noCPT inconclusive, DT40 TDP1 CPT inconclusive
O=C(O)CCn1cnc2onc(-c3ccccc3Cl)c2c1=O	none (no result: ASM inhibitor, IL1B secr inh)
Cc1ccc(CS(=O)(=O)CCC(=O)O)cc1	none
CCN(CC)S(=O)(=O)c1ccc(Oc2ccccc2OC)cc1	TDP1 cell noCPT inconclusive, DT40 TDP1 CPT 18.4µM
O=C(O)c1cc(=S)nc[nH]1	none
CC(C)(C)c1ccc(OCc2ccc(C(=O)NN)o2)cc1	TDP1 cell noCPT inconclusive, DT40 TDP1 CPT inconclusive
COc1ccc(-c2cc([C@H]3[C@@H]4C=CCC[C@@]4(C)C(=O)N3Cc3ccccc3)ccc2F)cc1OC	TDP1 cell noCPT inconclusive, TGFb inhibitor inconclusive, DT40 TDP1 CPT 26µM
Cn1c(SCC(=O)NCC2CCCO2)ncc(C(=O)Nc2ccc(Cl)cc2)c1=O (stereo unspecified)	TDP1 cell noCPT 9.2µM, DT40 TDP1 CPT 7.31µM
COc1ccc(S(=O)(=O)c2cnc3ccc(Cl)cc3c2N2CCCCC2C)cc1 (stereo unspecified)	TDP1 cell noCPT 23µM, TGFb inhibitor inconclusive, DT40 TDP1 CPT 16µM (no result: ASM inhibitor, IL1B secr inh)
Cc1nc(NC(=O)c2ccccc2)sc1-c1cc(C(=O)N2CCOCC2)nn1CCO	none (no result: HepG2 tox, ASM inhibitor, TGFb inhibitor)
COc1cccc(Cn2cnc3c(sc4nc(C)cc(C)c43)c2=O)c1	none
Cc1cccc(C)c1-n1nnnc1C1(C)CCC(=O)N1c1ccc(N2CCOCC2)cc1 (stereo unspecified)	TDP1 cell noCPT inconclusive, DT40 TDP1 CPT inconclusive (no result: HepG2 tox, ASM inhibitor, TGFb inhibitor)
CCN(CC(=O)Nc1ccc(C)c(S(=O)(=O)N2CCOCC2)c1)Cc1ccccc1	TDP1 cell noCPT inconclusive, DT40 TDP1 CPT 21µM
Cc1cc(C)c(S(=O)(=O)/N=C2\C=C(Nc3ccc(C(=O)O)cc3)C(=O)c3ccccc32)c(C)c1	HepG2 tox 16µM, TDP1 cell noCPT 3.7µM, IL1B secr inh -104, TGFb inhibitor inconclusive, DT40 TDP1 CPT 3.7µM
O=C(COc1c(Br)cc(Br)c2cccnc12)Nc1ccccc1F	TDP1 cell noCPT 18.4µM, DT40 TDP1 CPT inconclusive
CC1(N(O)/C=C2\C=CC=CC2=O)CCCCC1=O (stereo unspecified)	none
O=C1c2ccccc2-c2onc3ccc(NCc4ccco4)c1c23	ASM inhibitor inconclusive, TDP1 cell noCPT 23µM, IL1B secr inh -97, DT40 TDP1 CPT inconclusive
O=C(NCc1cccnc1)C(=O)NCC(c1cccnc1)N1CCN(c2ccc(F)cc2)CC1 (stereo unspecified)	TDP1 cell noCPT 18.4µM, DT40 TDP1 CPT 20.6µM (no result: ASM inhibitor, IL1B secr inh)
